# Measured values taken from PubChem BioAssay AID1672 (Johns Hopkins Ion Channel Center, 2009).
# The campaign covered roughly 310,000 compounds. About 2,600 (0.84%) were called active. What follows is part of a selection rich in actives, with near analogues and random picks from the rest. A number with no mark means an inactive call.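 Rule for the calls: active = fluorescence ratio B-score at or below minus 3 SD of library scores, with starting-brightness B-score within 2 SD (cut at about -4.2 in these data); inactive = the rest.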
# Target: Inward rectifier potassium channel 2 (Mus musculus) (UniProt P35561)
# Assay: blocks the mouse Kir2.1 inward-rectifier potassium channel (AID 1672);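 note: channel flux triggered by added potassium and thallium sulfate stimulus; B-score of peak minus minimum fluorescence over baseline after thallium stimulus; more negative B-score means stronger Kir2.1 block with less thallium influx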
# Conditions: HEK293-Kir2.1, FluxOR thallium flux fluorescence; at 10 µM; hits give low values
# Sequence of Inward rectifier potassium channel 2 (Mus musculus) (P35561 whole entry, looked up): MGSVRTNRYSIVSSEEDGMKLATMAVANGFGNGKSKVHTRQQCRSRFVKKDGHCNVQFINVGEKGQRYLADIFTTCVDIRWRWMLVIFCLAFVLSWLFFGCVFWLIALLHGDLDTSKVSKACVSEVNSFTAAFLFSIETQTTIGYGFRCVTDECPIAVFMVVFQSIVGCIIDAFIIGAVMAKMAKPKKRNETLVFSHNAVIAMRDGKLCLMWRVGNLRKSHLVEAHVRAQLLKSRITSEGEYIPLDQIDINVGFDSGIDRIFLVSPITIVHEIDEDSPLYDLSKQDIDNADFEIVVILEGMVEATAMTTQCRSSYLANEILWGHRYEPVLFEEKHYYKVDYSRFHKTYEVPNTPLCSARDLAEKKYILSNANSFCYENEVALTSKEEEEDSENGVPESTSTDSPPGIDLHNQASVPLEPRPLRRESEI
row,SMILES,B-score
1,COc1ccccc1N1CCN(c2nc(C)cc(=O)[nH]2)CC1,0.62
2,Cc1ccc2nc(SCC(=O)Nc3cccc4ccccc34)nc(=O)n2c1,-0.81
3,Cc1noc(C)c1CSCC(=O)Nc1ccc(Br)cc1Cl,0.74
4,COc1ccc(NC(=O)CSc2nnc(-c3cccs3)n2Cc2ccco2)cc1OC,0.49
5,CCC(C)N(C(=O)COC(=O)c1nc(Cl)ccc1Cl)C1CCS(=O)(=O)C1 (stereo not given),-0.16
6,CC(Oc1ccc(F)cc1)C(=O)Nc1ccccc1C(=O)NC1CC1 (stereo not given),-5.66 (active)
7,COc1ccc2oc(C(=O)OCC(=O)N(CC(C)C)c3c(N)n(Cc4ccccc4)c(=O)[nH]c3=O)c(C)c2c1,0.5
8,Nc1ccccc1Sc1ccc(C(F)(F)F)cc1[N+](=O)[O-],-2.03
9,COc1ccc(CN2CCN(Cc3ccc(OC)c(OC)c3OC)CC2)cc1,0.47
10,COc1ccc2c(c1)C=CC1(O2)N(CCO)c2ccccc2C1(C)C (stereo not given),-6.82 (active)
11,O=C(/C=C/c1ccc(Cl)cc1Cl)c1cccnc1,-4.49 (active)
12,COc1cc(CNCc2cccs2)cc(Br)c1OC,-1.78
13,N=c1c2c(-c3ccccc3)c(-c3ccccc3)oc2ncn1Cc1ccco1,1.16
14,O=C(NC1C2CC3CC(C2)CC1C3)c1ccc(N2CCNCC2)c([N+](=O)[O-])c1 (stereo not given),0.7
15,OCCNCc1cccc(OCc2ccccc2Cl)c1,-5.85 (active)
16,c1ccc(-c2ccccc2OCCN2CCCCC2)cc1,-1.64
17,Cc1cc(C)nc(SCc2nnc(SCC(=O)OC3CCCCC3)o2)n1,-6.39 (active)
18,CCCCOc1ccc(C(=O)NCc2ccncc2)cc1,0.24
19,COc1cccc(OCCCN2CCCCCC2)c1,0.91
20,CCOc1ccc(S(=O)(=O)N2CCN=C2Cc2ccccc2)cc1C,-3.8
21,CCn1c(=O)cc(SCC(=O)NCCC2=CCCCC2)c2ccccc21,-8.59 (active)
22,CN1CCN(C2Cc3ccc(Cl)cc3Sc3ccc(F)cc32)CC1 (stereo not given),-1.17

row,SMILES,B-score
1,COc1cc(CNCc2ccc(OC)c3ccccc23)cc(OC)c1OC,-6.99 (active)
2,CC(Nc1nc(N2CCOCC2)nc2ccccc12)c1ccccc1 (stereo not given),-0.41
3,CN1c2ccccc2-c2nc3ccccc3n2C1c1ccco1 (stereo not given),-4.99 (active)
4,COC(=O)c1c(-c2ccsc2)oc2ccc(-c3cc(OC)c(OC)c(OC)c3)cc12,0.77
5,CCCC(=O)C1CCN(Cc2ccccc2)CC1,-3.46
6,CCOC(=O)C(C)Sc1nnc(CSc2nc3nc(C)cc(C)n3n2)o1 (stereo not given),0.45
7,COc1ccc(NC(=S)NCCN2CCC(C)CC2)cc1,-1.95
8,CCN(CC)CCn1cnc2c1c(=O)[nH]c(=O)n2Cc1ccccc1,0.13
9,Cc1ccc(NC(=S)N(CCCN2CCC(C)CC2)Cc2ccco2)cc1,-0.74
10,COc1ccc(CCN=C2SCC(=O)N2C)cc1OC,0.11
11,O=C(COc1coc(CN2CCN(c3ccccc3)CC2)cc1=O)Nc1ccccc1F,-0.62
12,COc1ccc(CCNC2=C(Cl)C(=O)N(Cc3ccccc3)C2=O)cc1OC,-1.89
13,N#Cc1cccc(Nc2c3c(nc4ccccc24)CCCC3)c1,-0.49
14,O=C1[C@H]2[C@@H](c3ccc(F)cc3)N3C(=O)N(c4ccc(C(F)(F)F)cc4)C(=O)[C@@]3(Cc3ccccc3)[C@H]2C(=O)N1C1CCCCC1,-0.87
15,Cc1ccc(OCC(=O)OC(C)CN(C)Cc2ccccc2)cc1 (stereo not given),0.74
16,CCOc1ccccc1OCCCNCc1ccccc1,-3.69
17,Cc1ccc(-n2c(Cc3cccs3)nnc2SCC(=O)OC(C)C)cc1,-2.12
18,CCOC(=O)c1c(C)[nH]c(C)c1S(=O)(=O)NCCCc1ccco1,-4.22 (active)
19,CC1CCc2[nH]c3ccc(C(=O)N(C)CC(=O)Nc4cccc(F)c4)cc3c2C1 (stereo not given),-0.84
20,Fc1ccccc1Cn1cnc(NC(=S)NCCc2ccccc2)n1,1.75
21,CN(C)CCOC1c2ccccc2-c2ccccc21,0.04
22,Cc1nnnn1/C(=C\c1ccccc1)C(=O)OCC(=O)N1CC2(C)CC1CC(C)(C)C2 (stereo not given),-4.63 (active)

row,SMILES,B-score
1,COc1cccc(CN(C)CC(=O)NCc2ccccc2Cl)c1OC,-3.73
2,Cc1cc(=O)oc2cc(NC(=O)C(C)Oc3ccccc3)ccc12 (stereo not given),0.76
3,CCNC(=S)Nc1cccc(Cl)c1C,0.45
4,CCN(CC)CCC(c1ccc2c(c1)OCO2)c1c(OC)cc(OC)c2c(-c3ccccc3)cc(=O)oc12 (stereo not given),-6.31 (active)
5,CC1COc2ccccc2N1S(=O)(=O)c1ccccc1 (stereo not given),-8.7 (active)
6,O=S(=O)(O)Oc1c[nH]c2ccccc12,0.01
7,O=C(CSc1nnc(-c2cccnc2)n1Cc1ccco1)c1ccc(Cl)cc1,-3.48
8,CN(C)CCOCCOc1ccc(Cl)c2ccccc12,-5.07 (active)
9,CCOc1cc2ccccc2cc1C(=O)Nc1ccccn1,1.1
10,CCOc1ccc(/C=C/C(=O)N(CC)CC(=O)NCc2cccs2)cc1OC,0.23
11,Cc1cc(C)c(-c2csc(NC(=O)CCCc3nc4ccccc4c(=O)[nH]3)n2)c(C)c1,0.9
12,CCN(CC(=O)Nc1cc(Cl)ccc1C)C(=O)Cn1c(=O)cnc2ccccc21,-0.02
13,c1ccc(CSc2nnc(-c3ccco3)n2Cc2ccccc2)cc1,-8.28 (active)
14,COc1ccc2c(c1)C(=O)Nc1cc(Cl)ccc1N2,0.62
15,CCOc1ccc(S(=O)(=O)NCCC(=O)N2CCCCCCC2)cc1,-0.07
16,COc1ccc(Nc2ncnc3sc(C)cc23)cc1,-6.13 (active)
17,CCOC(=O)c1c(C)[nH]c(C)c1S(=O)(=O)N(C)CC(=O)Nc1ccccc1C,-0.21
18,N=C(N)SCc1cccc2ccccc12,-3.09
19,Cc1cc(NC(=O)CCS(=O)(=O)c2ccc(F)cc2)no1,-0.47
20,CN(CC(=O)NCc1cccnc1)S(=O)(=O)c1cc(Cl)ccc1Cl,0.05
21,COc1ccc(CNC(=O)Cc2ccc(-c3ccccc3)cc2)cc1OC,0.77
